Experimental data as given in PubChem BioAssay (NCI).
The panel holds about 79,000 compounds, 15% with a hit somewhere; the sample as a whole holds those more often. Calls of active or inactive are those of the source. Cut-off read from the data, not from the text of the source: active = growth inhibition above about 70%; inactive = the rest. Where a SMILES comes first, the peptide text is derived from it. The star is where a group is joined. Cbz = O=C(OCc1ccccc1)*

Assays:
[1] = NCI Yeast Anticancer Drug Screen. Data for the rad50 strain (AID 155);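 note: 0% = growth of vehicle-only cultures of the same strain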; conditions: S. cerevisiae rad50 strain growth inhibition; at 50.0 µM; active compounds read high
In short: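 Cells are treated with compound, grown, and their growth is then scored against vehicle-only cultures of the same repair-deficient yeast strain.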

[2] = NCI Yeast Anticancer Drug Screen. Data for the mec2-1 strain (AID 157); conditions: S. cerevisiae mec2-1 strain, at 50.0 µM, active compounds read high
In short: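 mec2-1 yeast strain, carrying an alteration in DNA damage repair or cell cycle control, was exposed to compounds; growth inhibition was measured relative to vehicle-treated controls.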

[3] = NCI Yeast Anticancer Drug Screen. Data for the sgs1 mgt1 strain (AID 161);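 note: 0% = growth of cultures given vehicle only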; conditions: S. cerevisiae sgs1 mgt1 strain, at 50.0 µM, active compounds read high
In short: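 This yeast growth screen uses a strain with defined DNA-repair lesions; compound-treated growth is compared with vehicle-treated growth.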

[4] = NCI Yeast Anticancer Drug Screen. Data for the cln2 rad14 strain (AID 165);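 note: 0% = growth equal to vehicle treated cultures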; conditions: S. cerevisiae cln2 rad14 strain, at 50.0 µM, active compounds read high
In short: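 Yeast carrying cln2 and rad14 alterations (cell cycle control and DNA damage repair) were exposed to compounds. Growth inhibition was measured against vehicle-treated controls.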

[5] = NCI Yeast Anticancer Drug Screen. Data for the bub3 strain (AID 167); conditions: S. cerevisiae bub3 mutant strain, at 50.0 µM, active compounds read high
In short: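 Part of a panel of yeast mutants defective in DNA damage repair or cell cycle regulation. Each strain is grown with compound, and inhibition is calculated relative to solvent-treated cultures.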

[6] = NCI Yeast Anticancer Drug Screen. Data for the mlh1 rad18 strain (AID 175); conditions: S. cerevisiae mlh1 rad18 strain growth inhibition; at 50.0 µM; active compounds read high
In short: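 Growth inhibition of the yeast strain was measured after compound exposure and expressed relative to vehicle-treated controls. The strain carries defined defects in DNA damage repair.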

Measured: growth inhibition

CCOC(=O)C(C(=O)OCC)=C(C)C
inactive: [1] -9.9% | [2] -32% | [3] -12.2% | [4] -3.1% | [5] -26.1% | [6] -37.3%

CC1(C)OC2C(CO)OC(n3ccc(N)nc3=O)C2O1 (stereo unspecified)
inactive: [1] -33% | [2] -12% | [3] 2.15% | [4] -29.9% | [5] 10.6% | [6] -1.75%

CCC(CC)C(=O)NC(=O)NC
inactive: [1] -4.85% | [2] -16.5% | [3] -21.2% | [4] -25.1% | [5] -8.05% | [6] 21%

Cc1ccc(S(=O)(=O)N2CCCCC2)cc1
inactive: [1] -11.8% | [2] -3.35% | [3] 38.3% | [4] -26.1% | [5] -6.75% | [6] -20.5%

Oc1cc2cc(-c3ccccc3)[nH]c2c2ccccc12
inactive: [1] -11.1% | [2] -5.25% | [3] -1.3% | [4] 18.8% | [5] -2.1% | [6] 1.3%

CN(C)CCSCC(=O)N1c2ccccc2Sc2ccccc21
inactive: [1] -7.7% | [2] -8.5% | [3] -5.8% | [4] -41.2% | [5] 3% | [6] -4.8%

N#CCCN(CCC#N)c1ccc(/C=C2\CC(O)(c3ccccc3)N(c3ccc(Cl)cc3)C2=O)cc1 (stereo unspecified)
inactive: [1] -15.8% | [2] 0.35% | [3] -23.7% | [4] 11.3% | [5] -6.3% | [6] -22.4%

CSc1nc2c(cnn2C)c(=O)[nH]1
inactive: [1] 14.7% | [2] -1.95% | [3] 3.3% | [4] -4.55% | [5] 10.5% | [6] 24.6%

Cc1ccccc1C(c1ccccc1C)c1ccccc1C
inactive: [1] -10.8% | [2] 1% | [3] -10.8% | [4] -15.6% | [5] 1.25% | [6] -19.6%

CCOC(=O)Cn1c(C)nc2nn(Cc3ccccc3)cc2c1=O
inactive: [1] -49.7% | [2] -56.1% | [3] -36.2% | [4] -1.35% | [5] -32.9% | [6] -30.8%

Clc1ccccc1OCc1cnc[nH]1
inactive: [1] -4.05% | [2] -23.7% | [3] -14.9% | [4] 6.2% | [5] -9.85% | [6] -8.7%

COC(=O)c1c(-c2ccc(OC)c(OC)c2)cn(C)c1C
inactive: [1] 19.4% | [2] 12.8% | [3] 21% | [4] -6.15% | [5] 10.5% | [6] 25.2%

FC(F)(F)C1(C(F)(F)F)OS2(OC(C(F)(F)F)(C(F)(F)F)c3ccccc32)c2ccccc21
inactive: [1] 0.5% | [2] 3.4% | [3] 3.3% | [4] -22.9% | [5] -1.1% | [6] -5.1%

CS(=O)(=O)OCC1CCCCCCCCCCC12SCCCS2 (stereo unspecified)
inactive: [1] -30.9% | [2] -22.7% | [3] -3.25% | [4] 20.4% | [5] -23.6% | [6] -45.9%

CC(C)NC(=O)C1C2CCC(CC2)C1C(=O)NC(C)C (stereo unspecified)
inactive: [1] 0.95% | [2] 34.6% | [3] -4% | [4] -3.3% | [5] 17.7% | [6] 0.35%

COC(=O)Cc1ccccc1C(c1ccccc1)c1ccccc1
inactive: [1] -1.85% | [2] -0.4% | [3] 9.7% | [4] 6.7% | [5] 13.8% | [6] -0.65%

CNC(=O)/C=C/C1=CN2C(=O)c3ccc(C)c(O)c3NC(OC)C2C1 (stereo unspecified)
active: [1] 91.5% | [2] 93.7% | [3] 93% | [4] 92.6% | [5] 92.3% | [6] 89.2%

CCOC(=O)c1c(-c2ccccc2)csc1NC(=O)CN1CCCCC1
inactive: [1] 28.6% | [2] 8.8% | [3] 14.7% | [4] 6.55% | [5] 17.9% | [6] 24.7%

COc1cc2c(cc1OC)C(CC(=O)NN=C(C)C)NCC2 (stereo unspecified)
inactive: [1] -20.6% | [2] -19.6% | [3] -10.2% | [4] 3.1% | [5] -16.8% | [6] -34.2%

CNC(=O)CCC(=O)O
inactive: [1] -7.25% | [2] -20.2% | [3] -7.5% | [4] -2.7% | [5] -23.4% | [6] -8.45%

CCOC(=O)CCC(C#N)C(=O)OCC (stereo unspecified)
inactive: [1] 0.45% | [2] -3.9% | [3] 9.3% | [4] -10.2% | [5] 27.6% | [6] 6%

COc1cc(C2SCC(=O)N2c2ccc(-n3c(-c4ccccc4)nc4ccccc4c3=O)cc2)ccc1O (stereo unspecified)
inactive: [1] -12.6% | [2] -8.75% | [3] 10.7% | [4] -36.2% | [5] 3.3% | [6] 22%

CCOC(=O)Oc1ccc(C(CNC(C)C)OC(=O)OCC)cc1OC(=O)OCC (stereo unspecified)
inactive: [1] 38.5% | [2] 2.8% | [3] 25.6% | [4] 9.65% | [5] 4.45% | [6] 32.9%

CC(=O)O[C@H]1CC[C@]2(C)[C@H]3C(=O)C=C4[C@@H]5C[C@@](C)(C(=O)O)CC[C@]5(C)CC[C@@]4(C)[C@]3(C)CC[C@H]2C1(C)C
inactive: [1] 31.2% | [2] 23.8% | [3] 41.5% | [4] 52.1% | [5] 26% | [6] -5.75%

O=C(O)c1ccccc1C(=O)OC1CC2C=CC1C21CC1 (stereo unspecified)
inactive: [1] -12.2% | [2] -13.2% | [3] -15.3% | [4] -1.9% | [5] -6.2% | [6] -9.75%

COC(=O)N1N=C(c2ccccc2)C(C(=O)OC)(C(=O)OC)c2ccccc21
inactive: [1] 45.7% | [2] 11.9% | [3] 24.6% | [4] 16.6% | [5] 20.2% | [6] 36.8%

O=C(O)/C(=C\c1ccccc1[N+](=O)[O-])c1ccccc1
inactive: [1] 35.3% | [2] -3.05% | [3] 7.45% | [4] -30.9% | [5] -1.45% | [6] 47.4%

Cc1ccc(O)c(O)c1
inactive: [1] 33.9% | [2] -13.1% | [3] -6.45% | [4] -8.9% | [5] -20.3% | [6] 23.9%

CCOC(=O)CCC(NC(=O)C(CCC(=O)OCC)NC(=O)OCc1ccccc1)C(=O)O (stereo unspecified) (tested in a mixture with another compound) (Cbz-Glu(OEt)-Glu(OEt)-OH; configuration not given here)
inactive: [1] -43.5% | [2] 1.15% | [3] -11.2% | [4] -34.9% | [5] -52.9% | [6] 38.6%

c1ccc(-c2nc3ncncc3[nH]2)cc1
inactive: [1] 7% | [2] -10.3% | [3] -7.65% | [4] -13.8% | [5] -3.45% | [6] -5.6%

Oc1c(/N=N/C(=S)NCCCN2CCN(CCCNC(=S)/N=N/c3[nH]c4ccccc4c3O)CC2)[nH]c2ccccc12
inactive: [1] 22.8% | [2] 6.45% | [3] 20.6% | [4] -2.7% | [5] -17.8% | [6] 14.9%

CC1CNC(=S)SSC(=S)N1 (stereo unspecified)
inactive: [1] 35.8% | [2] 26.5% | [3] 20.9% | [4] 32.7% | [5] 14.1% | [6] 27.7%

Cn1c(=O)[nH]c2c(c1=O)CCCS2
inactive: [1] 3.75% | [2] 6.4% | [3] 20.4% | [4] 0.65% | [5] -19.6% | [6] -10.1%

C=CCCC1CN2CCc3cc(OC)c(OC)cc3C2CC1=O (stereo unspecified)
inactive: [1] 15.3% | [2] 16.1% | [3] 10.6% | [4] -41.7% | [5] 28.4% | [6] 20.1%

COc1ccc2c(c1)N(S(=O)(=O)c1ccc(C)cc1)C[C@@H]1c3cc(O)c(OCc4ccccc4)cc3O[C@H]21
inactive: [1] -8.95% | [2] 7.9% | [3] -7.8% | [4] -6.8% | [5] 2.4% | [6] 15.6%

C=CCNC(=S)Nc1cccc(C(C)OC(=O)NC(C)(C)C)c1 (stereo unspecified)
inactive: [1] 1.2% | [2] 30.9% | [3] 36.2% | [4] -5.8% | [5] 33.8% | [6] 20.6%

O=C1C=CC(=O)C1
inactive: [1] 16% | [2] -7.95% | [3] 3.15% | [4] -0.3% | [5] 5.65% | [6] -3.75%

[Cl][Bi]([O]c1ccccn1)[O]c1ccccn1
inactive: [1] 9.9% | [2] -1.55% | [3] -13.4% | [4] 17.4% | [5] 28.6% | [6] -25.8%

NC(=O)NC1CCCCCCC1
inactive: [1] 5.95% | [2] -14.9% | [3] 1.05% | [4] -7.45% | [5] 4.75% | [6] 0.3%

CC1=NNC(=O)CC1C(O)c1ccccc1 (stereo unspecified)
inactive: [1] -31.1% | [2] 3.65% | [3] -12.1% | [4] 3% | [5] -8.45% | [6] -11.4%

CNc1ccccc1C(N)=S
inactive: [1] 5.9% | [2] 2.5% | [3] -2.95% | [4] -26.1% | [5] -5.55% | [6] 11.8%
